Screen size: about 5,500 compounds; about 2,000 (36%) were called active. About 18% were inconclusive and are not listed. No stated cut-off is given here; in the data, active means normalized growth mostly below about 0.91 (no sharp cut-off); inconclusive means no clear call, values can overlap the other calls; inactive means mostly above about 0.92. This is one part of the list.
Assay: chemical genetic growth profiling, strain panel (AID 1159580);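 further: tested at 20 µM; growth read once vehicle control cultures reached saturation at 30 °C; 1 = growth at the plate median or of vehicle wells; lower values mean less growth of the strain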
Details: growth OD

Measured: normalized growth

COc1c(C(=O)O)ccc2c1CCC(C)(C)O2
active: S. cerevisiae deletion strains, locus YGR229C, strain SMI1, active compounds read low 1.2 [resistant] | S. cerevisiae deletion strains, locus YKL068W, active compounds read low 0.922
inactive: S. cerevisiae deletion strains, locus YBR021W, strain FUR4, active compounds read low 1.03 | S. cerevisiae deletion strains, locus YBR229C, strain ROT2, active compounds read low 1.02 | S. cerevisiae deletion strains, locus YCL029C, strain bik1, active compounds read low 1.01 | S. cerevisiae deletion strains, locus YDL035C, strain GPR1, active compounds read low 1.09 | S. cerevisiae deletion strains, locus YDL074C, strain BRE1, active compounds read low 1.13 | S. cerevisiae deletion strains, locus YDL101C, strain DUN1, active compounds read low 1.02 | S. cerevisiae deletion strains, locus YDL134C, strain PPH21, active compounds read low 1.07 | S. cerevisiae deletion strains, locus YDL185W, strain tfp1, active compounds read low 0.976 | S. cerevisiae deletion strains, locus YDL192W, strain arf1, active compounds read low 1.03 | S. cerevisiae deletion strains, locus YDR101C, strain arx1, active compounds read low 0.999 | S. cerevisiae deletion strains, locus YDR150W, strain NUM1, active compounds read low 1.04 | S. cerevisiae deletion strains, locus YDR162C, strain NBP2, active compounds read low 1.05 | S. cerevisiae deletion strains, locus YDR318W, strain mcm21, active compounds read low 0.987 | S. cerevisiae deletion strains, locus YDR388W, active compounds read low 0.987 | S. cerevisiae deletion strains, locus YDR502C, strain sam2, active compounds read low 0.981 | S. cerevisiae deletion strains, locus YEL061C, strain CIN8, active compounds read low 1.03 | S. cerevisiae deletion strains, locus YER110C, active compounds read low 0.997 | S. cerevisiae deletion strains, locus YER155C, strain BEM2, active compounds read low 0.984 | S. cerevisiae deletion strains, locus YER167W, strain BCK2, active compounds read low 1.01 | S. cerevisiae deletion strains, locus YGL078C, strain dbp3, active compounds read low 0.964 | S. cerevisiae deletion strains, locus YGL086W, strain mad1, active compounds read low 1 | S. cerevisiae deletion strains, locus YGL248W, strain PDE1, active compounds read low 1.06 | S. cerevisiae deletion strains, locus YGR078C, strain PAC10, active compounds read low 1.06 | S. cerevisiae deletion strains, locus YGR135W, strain pre9, active compounds read low 0.994 | S. cerevisiae deletion strains, locus YGR252W, strain gcn5, active compounds read low 1.06 | S. cerevisiae deletion strains, locus YHR030C, strain SLT2, active compounds read low 1.02 | S. cerevisiae deletion strains, locus YHR079C, strain IRE1 (second series), active compounds read low 0.982 | S. cerevisiae deletion strains, locus YHR094C, strain hxt1, active compounds read low 0.987 | S. cerevisiae deletion strains, locus YHR129C, strain ARP1, active compounds read low 1.02 | S. cerevisiae deletion strains, locus YHR200W, strain rpn10, active compounds read low 1 | S. cerevisiae deletion strains, locus YIL066C, strain RNR3, active compounds read low 1.04 | S. cerevisiae deletion strains, locus YIL073C, strain SPO22, active compounds read low 1.12 | S. cerevisiae deletion strains, locus YIL125W, strain kgd1, active compounds read low 0.957 | S. cerevisiae deletion strains, locus YIR030C, strain dcg1, active compounds read low 0.982 | S. cerevisiae deletion strains, locus YJL095W, strain BCK1, active compounds read low 1.1 | S. cerevisiae deletion strains, locus YJL134W, strain LCB3, active compounds read low 1.01 | S. cerevisiae deletion strains, locus YJL168C, strain set2, active compounds read low 0.988 | S. cerevisiae deletion strains, locus YJL187C, strain SWE1 (second series), active compounds read low 1.03 | S. cerevisiae deletion strains, locus YKL009W, strain mrt4, active compounds read low 0.995 | S. cerevisiae deletion strains, locus YKL085W, strain MDH1 (second series), active compounds read low 0.955 | S. cerevisiae deletion strains, locus YKL085W, strain MDH1, active compounds read low 0.955 | S. cerevisiae deletion strains, locus YKL190W, strain CNB1, active compounds read low 1.02 | S. cerevisiae deletion strains, locus YKR001C, strain vps1, active compounds read low 1.04 | S. cerevisiae deletion strains, locus YLR039C, strain RIC1, active compounds read low 1.19 | S. cerevisiae deletion strains, locus YLR058C, strain SHM2, active compounds read low 1.04 | S. cerevisiae deletion strains, locus YLR102C, strain apc9, active compounds read low 0.986 | S. cerevisiae deletion strains, locus YLR262C, strain YPT6, active compounds read low 1.22 | S. cerevisiae deletion strains, locus YLR268W, strain sec22, active compounds read low 0.989 | S. cerevisiae deletion strains, locus YLR330W, strain CHS5, active compounds read low 1.03 | S. cerevisiae deletion strains, locus YLR342W, strain FKS1 (second series), active compounds read low 1.07 | S. cerevisiae deletion strains, locus YLR371W, strain rom2, active compounds read low 1.01 | S. cerevisiae deletion strains, locus YLR418C, strain cdc73, active compounds read low 1.07 | S. cerevisiae deletion strains, locus YML016C, strain PPZ1, active compounds read low 1.02 | S. cerevisiae deletion strains, locus YML032C, strain rad52, active compounds read low 0.991 | S. cerevisiae deletion strains, locus YML124C, strain tub3, active compounds read low 0.975 | S. cerevisiae deletion strains, locus YMR078C, strain ctf18, active compounds read low 0.983 | S. cerevisiae deletion strains, locus YMR223W, strain ubp8, active compounds read low 1 | S. cerevisiae deletion strains, locus YMR263W, strain SAP30, active compounds read low 1.01 | S. cerevisiae deletion strains, locus YMR307W, strain GAS1, active compounds read low 1.03 | S. cerevisiae deletion strains, locus YNL067W, strain RPL9B, active compounds read low 0.992 | S. cerevisiae deletion strains, locus YNL233W, strain BNI4, active compounds read low 1.08 | S. cerevisiae deletion strains, locus YNL250W, strain rad50, active compounds read low 0.956 | S. cerevisiae deletion strains, locus YNL271C, strain bni1, active compounds read low 0.995 | S. cerevisiae deletion strains, locus YNL298W, strain CLA4, active compounds read low 0.993 | S. cerevisiae deletion strains, locus YNL307C, strain MCK1, active compounds read low 0.989 | S. cerevisiae deletion strains, locus YNL322C, strain KRE1, active compounds read low 1.02 | S. cerevisiae deletion strains, locus YNR052C, strain pop2, active compounds read low 0.981 | S. cerevisiae deletion strains, locus YOL006C, strain TOP1, active compounds read low 1.43 | S. cerevisiae deletion strains, locus YOL012C, strain htz1 0.918 | S. cerevisiae deletion strains, locus YOL147C, strain pex11, active compounds read low 0.98 | S. cerevisiae deletion strains, locus YOR061W, strain CKA2, active compounds read low 1.02 | S. cerevisiae deletion strains, locus YOR069W, strain VPS5, active compounds read low 1.01 | S. cerevisiae deletion strains, locus YOR136W, strain idh2, active compounds read low 0.993 | S. cerevisiae deletion strains, locus YOR144C, strain elg1, active compounds read low 0.981 | S. cerevisiae deletion strains, locus YOR184W, strain ser1, active compounds read low 1.04 | S. cerevisiae deletion strains, locus YOR316C, strain cot1, active compounds read low 0.977 | S. cerevisiae deletion strains, locus YPL241C, strain CIN2, active compounds read low 1.02 | S. cerevisiae deletion strains, locus YPR119W, strain clb2, active compounds read low 0.983 | S. cerevisiae deletion strains, locus YPR141C, strain kar3, active compounds read low 0.942 | S. cerevisiae deletion strains, locus YPR163C, strain tif3, active compounds read low 0.986 | S. cerevisiae deletion strains, locus YPR167C, strain met16, active compounds read low 0.98 | S. cerevisiae deletion strains, strain wtn01, active compounds read low 1.01 | S. cerevisiae strains, strain wild type, active compounds read low 1.06

Reference: PubChem BioAssay AID1159580 (chemical genetic matrix, 2015)
